The structures appear in SMILES notation. Calls of active or inactive are those of the source. The calls were made as follows: active = hit-call score of the fitted dose curve at least 0.9, where 1 is the maximum; inactive = score below 0.9.

One may read the AC50 as the concentration at which the activity in the assay is half-maximal.

This assay can be described thus: ATG_EGR_CIS: Attagene CIS-FACTORIAL HepG2 Assay for human Early Growth Response 1 (EGR1) (AID 2282938). Conditions: HepG2 Attagene CIS-FACTORIAL EGR reporter mRNA; actives raise or lower the signal. The method in brief:
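Activity is taken as induction or loss of reporter mRNA versus DMSO, fitted bidirectionally. Transcripts from cis-regulated reporter units in transiently transfected HepG2 were measured after 24 h by RT-PCR with capillary electrophoresis.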
On to `Cc1ccc(N=C=O)cc1N=C=O`, for which the compound was called inactive.
The same measure, in the same setting: next, `c1ccc2c(c1)-c1cccc3cccc-2c13`: “inactive”.
With `ClC1=C(Cl)C2(Cl)C3C(Cl)C=CC3C1(Cl)C2(Cl)Cl` (centres undefined), the AC50 was 132 µM (active).
Regarding `COC(=O)c1ccccc1N`, the result was inactive.
Take `c1ccc(NNc2ccccc2)cc1`: the result was inactive.
For the compound `c1ccc(C2CO2)cc1` (centres undefined), the call was inactive.
The same measure, in the same setting: the value for `c1ccc2c(c1)oc1ccccc12` was “inactive”.
The same measure, in the same setting: the value for `O=Cc1ccco1` was “inactive”; that for `CCC(C)c1ccc(O)cc1` (centres undefined) was “inactive”; that for `CCOc1cccc(C2(N3CCN(c4ccccc4)CC3)CCC(C)CC2)c1` (centres undefined) was “inactive”.
Same read-out and setting: next, `COP(=S)(OC)SCN1C(=O)c2ccccc2C1=O`: “inactive”; `[Cl-].[Cl-].[Hg+2]`: “inactive”; `CCN(CC)N=O`: “inactive”.
For `O=C(N[C@H](c1ccccc1)[C@@H]1CN2CCC1CC2)c1c(Cl)ccc(C(F)(F)F)c1Cl`, the compound was classed as inactive.
